Methyltransferases: Primary Screen for Target Class Profiling of Small Molecule Inhibitors of Methyltransferases; purified enzyme, MTase-Glo SAH luminescence; stronger effect = lower value; calls only at 40 µM; 3.9% of 25,000 active; AID 1745853, 2022; call rule not given here
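Each enzyme was reacted with SAM and its substrate, with compounds tested once at 40 uM; SAH formed was read by MTase-Glo luminescence.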
MTase-Glo ctr: detection enzyme interference, methyltransferase counter-screen; shares compounds with Methyltransferases; MTase-Glo coupled enzymes, SAH conversion luminescence, no MTase; Potency, µM (series often up to 57.3 µM), without a hit: at the top dose activity change, negative = inhibition, most hits filed as inhibitors; 6% of 180 active; active = well fitted inhibition curve with a large enough effect; note: potency is the fitted concentration of half-maximal effect
* hit, by the source's call; i = inactive; + = active, no number; [ ] = remark or other dose. This is one part of a sample in which hits are shown more often than they occur. % is set by controls: 0 for no effect and ±100 for the full control effect.

SMILES	Methyltransferases	others
COc1ccc(C2c3cccn3-c3ccccc3CN2C(=O)NC(C)C)cc1OC (stereo not drawn)	i
CC(N)Cc1c[nH]c2ccccc12 (stereo not drawn)	i
CN(CCc1ccccn1)C[C@H]1CN2CC[C@H]1C[C@@H]2CNC(=O)Nc1ccsc1	+	MTase-Glo ctr=-4%[85.7 µM]
Cc1cccc(C2c3cccn3-c3ccccc3CN2C(=O)NCc2ccccc2)c1 (stereo not drawn)	i
CCc1ccc(C2c3cccn3-c3ccccc3CN2C(=O)NCCCOC)cc1 (stereo not drawn)	i
Cc1ccccc1NC(=O)N1Cc2ccccc2-n2cccc2C1c1cccs1 (stereo not drawn)	i
CCOc1ccccc1NC(=O)N1Cc2ccccc2-n2cccc2C1c1ccccc1C (stereo not drawn)	i
NC(=O)CI	+
O=C(Nc1ccccc1F)N1Cc2ccccc2-n2cccc2C1c1ccc(Cl)cc1 (stereo not drawn)	i
CCc1ccc(C2c3cccn3-c3ccccc3CN2C(=O)NCCC(C)C)cc1 (stereo not drawn)	i
CN1CC[C@@]2(C)c3cc(O)ccc3N(C)C12 (stereo partly drawn)	+
Cc1cc(C)cc(NC(=O)N2Cc3ccccc3-n3cccc3C2C(C)C)c1 (stereo not drawn)	i
CCOC(=O)C1CCC(CNC(=O)N2Cc3ccccc3-n3cccc3C2c2ccccc2)CC1 (stereo not drawn)	i
COc1ccc(C2c3cccn3-c3ccccc3CN2C(=O)Nc2ccccc2)cc1 (stereo not drawn)	i
CC(=O)C1=C(O)[C@@H]2[C@H]3c4c[nH]c5cccc(c45)C[C@H]3C(C)(C)N2C1=O	+
CC[C@H]1CN2CC[C@H]1C[C@@H]2CNCc1ccc(-c2ccccc2)cc1	+	MTase-Glo ctr=2%[85.7 µM]
CCOC(=O)c1cccc(NC(=O)N2Cc3ccccc3-n3cccc3C2c2ccc(CC)cc2)c1 (stereo not drawn)	i
CCOc1ccc(C2c3cccn3-c3ccccc3CN2C(=O)Nc2ccc(C)c(Cl)c2)cc1 (stereo not drawn)	i
CCC1c2cccn2-c2ccccc2CN1C(=O)Nc1cc(Cl)c(OC)cc1OC (stereo not drawn)	i
CCOC(=O)c1ccc(NC(=O)N2Cc3ccccc3-n3cccc3C2c2cccc(Cl)c2)cc1 (stereo not drawn)	i
CCOC(=O)Cc1ccc(NC(=O)N2Cc3ccccc3-n3cccc3C2C)cc1 (stereo not drawn)	i
COc1ccc(C2c3cccn3-c3ccccc3CN2C(=O)NCc2ccc(F)cc2)cc1 (stereo not drawn)	i
COc1cccc(CNC(=O)N2Cc3ccccc3-n3cccc3C2c2ccccc2)c1 (stereo not drawn)	i
O=C(Nc1ccc(F)cc1F)N1Cc2ccccc2-n2cccc2C1c1cccs1 (stereo not drawn)	i
COc1ccc(NC(=O)N2Cc3ccccc3-n3cccc3C2c2cc(F)cc(F)c2)cc1 (stereo not drawn)	i
SMILES	Methyltransferases	others
CCc1ccc(C2c3cccn3-c3ccccc3CN2C(=O)Nc2ccccc2C(F)(F)F)cc1 (stereo not drawn)	i
CCc1ccccc1NC(=O)N1Cc2ccccc2-n2cccc2C1c1ccc(SC)cc1 (stereo not drawn)	i
C=C(CO)C(=O)O[C@H]1CC(=C)[C@@H]2C[C@H](O)C(=C)[C@@H]2[C@H]2OC(=O)C(=C)[C@@H]21	+
CCOC(=O)Cc1ccc(NC(=O)N2Cc3ccccc3-n3cccc3C2c2cccc(C)c2)cc1 (stereo not drawn)	i
CC1C/C=C/C(O)C(O)CC/C=C/c2cc(O)cc(O)c2C(=O)O1 (stereo not drawn)	i
CCOCCCNC(=O)N1Cc2ccccc2-n2cccc2C1c1cc(F)cc(F)c1 (stereo not drawn)	i
Cc1ccc(C2c3cccn3-c3ccccc3CN2C(=O)Nc2ccc(C)c(C)c2)cc1 (stereo not drawn)	i
CSc1cccc(NC(=O)N2Cc3ccccc3-n3cccc3C2c2ccc(N(C)C)cc2)c1 (stereo not drawn)	i
CCc1ccccc1NC(=O)N1Cc2ccccc2-n2cccc2C1C (stereo not drawn)	i
CCOCCCNC(=O)N1Cc2ccccc2-n2cccc2C1c1ccc(OC)c(OC)c1 (stereo not drawn)	i

Compound activity (PubChem BioAssay)
